# In the library only some 21% were active in any assay of this set; here they are far more common.
# SARS PLP yeast – blocks SARS-CoV papain-like protease in a yeast assay; S. cerevisiae expressing SARS-CoV PLpro, growth rescue; Potency, µM (doses to about 32.9 µM), without a hit: at the highest dose activity, positive = growth rescue, most hits filed as activators; 330,000 compounds, 0.19% hits; calls by dose curve; also: potency is read from the fitted curve at half-maximal effect; 0% is about no effect; nearly all actives have a fitted effect of over 55% in size
# NS1 function inh – inhibitors of influenza NS1 protein function | Potency, µM (highest dose often 46.1 µM), for the others: at the top dose activity, positive = more growth | 270,000 compounds, 0.4% hits | AID 2326; calls by dose curve; also: potency is read from the fitted curve at half-maximal effect; actives are rising curves; nearly all actives have a fitted effect of over 50% in size
#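 Recovery from NS1-induced slow growth read by OD600 in budding yeast switched to galactose assay medium (pH 6.0, -URA) at 1:100 dilution. Compound 23 nl per well; the matching strain lacking NS1 serves as control.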
# Pf growth 96h – P. falciparum growth inhibition at 96 hour, primary screen for plastid delayed-death inhibitors; P. falciparum luciferase reporter growth, 96 h; Potency, µM (series often up to 28.7 µM), inactives show top-dose activity change, negative = inhibition, hits mostly inhibitors; 320,000 compounds, 6.9% hits; also: potency is read from the fitted curve at half-maximal effect; % is scaled to controls: 0 for no effect and ±100 for the full control effect
#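 96 h incubation, 37 C, 5% CO2, of luciferase-reporter P. falciparum-infected RBCs (2% hematocrit, 0.05% parasitemia final) with test compounds; endpoint luminescence.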
# CHX counter – counter-screen hit for Shiga toxin inhibitors, cycloheximide | cell reporter, cycloheximide protein synthesis inhibition counterscreen | max response, % | 300,000 compounds, 12% hits; in the data active = max response mostly above about 13%, no sharp cut-off; inactive = mostly below about 14%; also: read at 38.3 µM for the half of the compounds with a filed dose; 0% is about no effect
# Shiga inhibitor – Shiga toxin inhibition. Vero cells, Shiga toxin protein synthesis inhibition reporter. AID 2315. 290,000 compounds, 9.2% hits. inhibition, % at 38.7 µM; in the data active = inhibition mostly above about 28%, no sharp cut-off; inactive = mostly below about 43%; also: 0% is about no effect
# Pf growth 48h – inhibits P. falciparum growth in the first generation, 48 h | P. falciparum luciferase growth in erythrocytes, 48 h | Potency, µM (highest dose often 28.7 µM), without a hit: top-dose activity change, negative = inhibition, hits mostly inhibitors | 310,000 compounds, 5.9% hits; also: potency is read from the fitted curve at half-maximal effect; % is scaled to controls: 0 for no effect and ±100 for the full control effect
#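 In quantitative HTS format, infected erythrocytes bearing luciferase-reporter parasites were treated for a single generation at 37 C. Luminescence after adding detection reagent served as the growth measure.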
# * = called active by the depositor; ? = inconclusive; . = no result shown; + = active, no number; [ ] = dose if it differs, or a comment. Unless noted, calls follow the shape of the dose curve; as a rule, active = well fitted inhibition curve with a large enough effect; inconclusive = small, poorly fitted or top-dose-only effect, or another doubt; inactive = no such curve, though single readings can be large or run the other way.
SMILES,SARS PLP yeast,NS1 function inh,Pf growth 96h,CHX counter,Shiga inhibitor,Pf growth 48h
O=C(c1cccc(Cl)c1)N1CCC(N2CCC(C(=O)N3CCOCC3)CC2)CC1,0.5%,-2.8%,25.6%,-1.0,11.3,2.9%
CCC(=O)Nc1c(C#N)c2nc3ccccc3nc2n1C1CCCCC1,-0.8%,9.1%,?,-2.4,-12.6,?
c1ccc(C2[C@H]3CN(CC4CCCCC4)[C@H](c4ccccc4)C34CC2(c2cccnc2)C4)cc1 (some centres undefined),-1.6%,-2.2%,?,-2.3,-3.6,4.15µM*
COc1ccc(C(=O)CNc2ccc3ccccc3c2)cc1,-0.7%,5.6%,7.4%,30.9*,79.3*,-3.7%
COc1cc(NS(C)(=O)=O)ccc1Nc1c2ccccc2nc2ccccc12,.,-44.2%,0.928µM*,.,.,1.04µM*
Cc1ccc(O)c(C(=O)c2cnc3c(c2)COc2ccc(C)cc2-3)c1,-24.7%,2.5%,?,-0.1,-3.5,13.1µM*
CC(NC(=O)C12CC3CC(C1)CC(n1cncn1)(C3)C2)C12CC3CC(CC(C3)C1)C2 (centres undefined),2.0%,-4.5%,11.7µM*,-1.2,-4.7,11.7µM*
Cc1sc2ncnc(N3CCC(C(=O)Nc4ccc(C#N)cc4)CC3)c2c1C,-0.6%,.,?,.,.,?
COc1ccc(N=C2S/C(=C\c3ccc(C)o3)C(=O)N2CC(C)C)cc1,8.9%,0.9%,3.29µM*,8.2,-2.9,.
Cc1n[nH]c(C)c1S(=O)(=O)N(CC(=O)N1CCc2ccccc21)c1ccc(C(C)C)cc1,7.5%,-7.1%,-53.5%,-1.7,-11.3,.
O=C(O)/C=C\C(=O)Nc1ccc(F)c(F)c1F,-0.4%,4.3%,7.1%,0.1,2.3,27.2%
CC(OC(=O)c1cccc(S(=O)(=O)N2CCCCC2)c1)C(=O)NCC1CCCCC1 (centres undefined),-8.8%,.,48.7%,.,.,-7.0%
C/C(=N/NC(=O)c1ccc2nc[nH]c2c1)c1cccs1,-0.5%,-7.7%,134.4%,38.5*,55.1*,149.3%
O=C(Nc1ccccc1)c1ccc(S(=O)(=O)N2CCCC2)cc1,5.6%,-13.3%,36.9%,-1.5,-0.8,?
Nc1ncnc2c1C(c1ccccc1)c1c(ccc3ccccc13)O2 (centres undefined),-8.7%,.,.,.,.,.
O=C1NC[C@@H](Cc2cccc3ccccc23)N(CCCCC2CCCCC2)C1=O,-4.2%,.,65.4%,.,.,48.2%
CCOc1ccc(Cl)cc1S(=O)(=O)N1CCC(C(=O)NCC2CCCO2)CC1 (centres undefined),-2.3%,7.6%,7.3%,-7.6,2.0,9.9%
O=C(Cc1ccc2ccccc2c1)Nc1ccccc1Br,0.6%,6.5%,3.29µM*,1.3,4.6,?
CC1(C)SC2[C@@H](N=CN3CCCCCC3)C(=O)N2[C@H]1C(=O)O (some centres undefined),.,.,16.9µM*,.,.,?
Cc1ccc(C(C)(O)CS(=O)(=O)Cc2ccccc2)cc1 (centres undefined),0.1%,-1.3%,-1.1%,15.6*,19.1,-91.6%[0.00184 µM]
CCCCCn1cnc2sc(CC)cc2c1=O,-3.2%,-13.9%,200.7%,66.2*,+,169.3%
CCOC(=O)[C@H]1[C@H]2COc3ccc(C)cc3[C@@H]2N2C(=O)CN(Cc3ccc(C)cc3)C(=O)[C@@]12C,-3.5%,.,?,.,.,?
O=C(NCCNCC(O)COc1ccc(O)cc1)N1CCOCC1 (centres undefined),.,0.4%,6.75µM*,.,.,-15.4%
CC(=O)Cc1nsc(NC(=O)c2ccccc2)n1,2.6%,-5.8%,-10.7%,10.9,69.2,38.5%
CC(=O)NS(=O)(=O)c1ccc(NS(=O)(=O)c2ccccc2[N+](=O)[O-])cc1,-0.2%,-0.8%,0.0%,0.3,6.9,5.5%
SMILES,SARS PLP yeast,NS1 function inh,Pf growth 96h,CHX counter,Shiga inhibitor,Pf growth 48h
O=[N+]([O-])c1ccccc1/C=N/Nc1nnc(-c2ccccc2)c(-c2ccccc2)n1,10.9%,16.5%,44.5%,-7.4,-12.6,34.1%
CC(C)c1ccc(NC(=O)C2CCCN2S(=O)(=O)c2ccccc2F)cc1 (centres undefined),-4.0%,.,?,.,.,?
C/C(=N\NC(=O)c1ccc(NS(=O)(=O)c2cccs2)cc1)c1cccs1,-0.7%,.,12.3%,16.7,15.5,-6.8%
CCCc1nc(NCCCOCC)c2nnn(Cc3ccccc3)c2n1,4.3%,-1.5%,11.7µM*,-3.0,.,5.3%
Cn1cc(/C=C(\NC(=O)c2ccccc2Cl)C(=O)NCCCn2ccnc2)c2ccccc21,1.7%,-2.3%,?,-3.0,22.8,?
C=C(C)CNC(=O)c1ccc(OC2CCN(S(=O)(=O)N(C)C)CC2)cc1,-2.0%,-4.4%,13.1µM*,19.6*,11.3,2.4%
COc1cc2c(cc1OC)C(C)=NC1(CCCCC1)C2,-1.4%,5.4%,16.6%,-1.9,-5.9,?
COc1ccccc1-c1cc(-c2cc(Cl)ccc2O)n[nH]1,-6.1%,-0.2%,-0.5%,17.1*,19.7,1.6%
CCCCCC(=O)NC(=S)Nc1ccc2oc(=O)ccc2c1,-1.5%,0.9%,13.1µM*,6.6,40.2,-12.5%
C#CCOCCOCCOCCNc1nc(N2CCN(C(=O)CCCCCCCCCCNC(=O)[C@H]([C@@H](C)CC)n3cc(CCCCCN)nn3)CC2)nc(N2CCN(C(=O)CCCCCCCCCCNC(=O)[C@H](CO)n3cc(CCCCCN)nn3)CC2)n1,-2.4%,.,?,.,.,13.1µM*
Cc1ccc(S(=O)(=O)N2CCN(C(=O)c3ccco3)CC2)c(C)c1,1.7%,-4.1%,10.4µM*,-2.6,-4.2,-4.1%
Cc1cccc(CC2CC(=O)N(c3ccc(C)cc3Br)C2=O)c1 (centres undefined),-0.9%,7.5%,96.8%,-0.4,5.2,27.6%
O=C(N/N=C/c1ccc(OC(=O)c2ccc3c(c2)OCO3)cc1)c1cncc(Br)c1,11.2%,5.5%,-4.0%,-1.6,-9.0,16.4%
CC(C)CC(NC(=O)OC(C)(C)C)c1cn([C@@H](Cc2cc3ccccc3[nH]2)C(=O)N2CCN(C(=O)OC(C)(C)C)CC2)nn1 (some centres undefined),1.0%,1.6%,5.22µM*,-2.8,-13.9,?
O=C(N/N=C/c1ccc(OC(F)F)cc1)c1ccc(CSc2nc3ccccc3[nH]2)cc1,?,14.6%,13.1µM*,11.1,15.2,-28.3%
COc1ccc(OC)c(-c2csc(NC(=O)Cc3ccccc3)n2)c1,-8.0%,0.9%,?,23.7,45.0,?
O=C(NN1CCOCC1)c1cc(-c2ccc(Br)cc2)nc2ccccc12,6.1%,6.0%,34.7%,-2.6,13.3,11.3%
C=CCn1c(SCC(=O)N(C)c2c(N)n(Cc3ccccc3)c(=O)[nH]c2=O)nnc1-c1ccccc1OC,-5.1%,1.6%,12.4%,-4.0,-13.7,-5.3%
C=C(C)CN(CC)C(=O)c1ccc(OC2CCN(S(=O)(=O)N(C)C)CC2)cc1,-0.2%,0.8%,4.15µM*,37.9*,55.1*,0.0%
O=[N+]([O-])c1ccc(Nc2ccccc2O)c2nonc12,-16.9%,-78.2%,-0.9%,5.2,10.6,?
CCCSc1nc(N)nc(-c2cccs2)c1C#N,-29.0%,-143.3%,-4.8%,35.3*,84.3*,54.0%

# Assay outcomes (PubChem BioAssay)
